Several values for one entry are separate records, joined by “and”; a condition that tells them apart may be missing. Equal values may be shown once. Records with an inconclusive call do not appear. Where a call stands in place of a potency, no number is given. Activity calls are given as the source filed them. Unless noted, calls follow the shape of the dose curve; as a rule, active = well fitted curve in the direction sought with a large enough effect; inconclusive = small, poorly fitted or top-dose-only effect, or another doubt; inactive = no such curve, though single readings can be large; an effect the other way counts as inactive or inconclusive.
Experiments:
[1] = Cell Viability - LYMP2-018 (AID 985);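 also: compound exposure lasted 24 hr at 37 °C; nearly all actives have a fitted effect of over 50% in size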
Method in brief: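 Seed 2500 lymphoblastoid cells per well, incubate 5 hr at 37 C, add compound and incubate 24 hr at 37 C, add CellTiter-Glo, wait 30 min at room temperature, then read luminescence.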

[2] = Cell Viability - LYMP2-020 (AID 986);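 also: cells exposed to compound for 24 h at 37 °C; nearly all actives have a fitted effect of over 55% in size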
Method in brief: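 Seed 2500 cells per well and incubate 5 hr at 37 C. Add compounds at a concentration series and incubate 24 hr at 37 C. Add CellTiter-Glo, wait 30 min at RT, read luminescence, and fit a Hill curve for AC50.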

[3] = Cell Viability - LYMP2-022 (AID 987); also: nearly all actives have a fitted effect of over 55% in size
Method in brief: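 Cells were seeded at 2500 per well, rested 5 hr at 37 C, and treated with titrated compounds for 24 hr at 37 C. Cellular ATP was then quantified by luciferase luminescence, and AC50 values were derived from Hill-modelled concentration-response curves.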

[4] = Cell Viability - LYMP2-024 (AID 988); also: nearly all actives have a fitted effect of over 60% in size
Method in brief: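 qHTS cytotoxicity, human lymphoblastoid line, complete medium; 24 h cpd treatment, 37 C; CellTiter-Glo ATP luminescence readout; tetraoctylammonium bromide positive control; AC50 via Hill fit.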

[5] = Cell Viability - LYMP2-026 (AID 989);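 also: cells exposed to compound for 24 h at 37 °C; nearly all actives have a fitted effect of over 50% in size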
Method in brief: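 Cells are seeded at 2500 per well and held 5 hr at 37 C. Compounds are added in concentration series for 24 hr, then CellTiter-Glo reagent is applied and luminescence read.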

[6] = Cell Viability - LYMP1-002 - Assay at 40 hr (AID 994); also: nearly all actives have a fitted effect of over 60% in size
Method in brief: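 Cells are plated at 2500 per well and rested 5 hr at 37 C. Compounds are added and incubated 40 hr at 37 C. CellTiter-Glo reagent is added for 30 min at room temperature before luminescence is read.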

[7] = target: Alpha-galactosidase A (Homo sapiens) (UniProt P06280); assay: Counterscreen for Glucocerebrosidase Inhibitors: qHTS Assay for Human alpha-Galactosidase at pH 4.5 (AID 992)
Alpha-galactosidase A (Homo sapiens), sequence (P06280 whole entry, looked up): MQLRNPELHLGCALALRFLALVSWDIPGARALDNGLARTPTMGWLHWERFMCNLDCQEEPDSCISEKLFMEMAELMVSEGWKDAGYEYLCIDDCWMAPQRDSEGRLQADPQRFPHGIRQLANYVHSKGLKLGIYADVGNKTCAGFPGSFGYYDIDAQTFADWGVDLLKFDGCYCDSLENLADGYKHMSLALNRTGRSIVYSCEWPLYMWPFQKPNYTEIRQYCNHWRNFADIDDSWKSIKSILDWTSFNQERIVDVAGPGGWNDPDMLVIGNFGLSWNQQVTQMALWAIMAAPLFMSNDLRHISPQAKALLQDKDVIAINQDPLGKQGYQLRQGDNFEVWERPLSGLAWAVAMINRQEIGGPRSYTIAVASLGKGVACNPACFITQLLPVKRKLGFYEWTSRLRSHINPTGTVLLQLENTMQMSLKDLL
Method in brief: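 Citrate buffer pH 4.5, Tween-20 0.005%. Enzyme 2 nM, substrate 80 uM, 20 min RT. Stop pH 10. Fluorescence Ex 365/Em 440. AC50 by Hill fit.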

[8] = target: alpha-glucosidase (Oryza sativa, rice) (UniProt Q653V4); assay: Counterscreen for Glucocerebrosidase Inhibitors: qHTS Assay for Rice alpha-Glucosidase at pH 5.0 (AID 997)
Method in brief: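 Endpoint fluorogenic assay at pH 5.0: compounds (0.7 nM to 77 uM) titrated against 4 nM rice enzyme and 400 uM 4-MU-alpha-glucoside for 20 min at room temperature; NaOH/glycine stop, read ex 365/em 440 nm, Hill-fitted AC50.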

[9] = target: DNA repair nuclease/redox regulator APEX1 (Homo sapiens) (UniProt P27695); assay: qHTS Validation Assay for Inhibitors of the Human Apurinic/apyrimidinic Endonuclease 1 (APE1) (AID 1705;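 also: TAMRA fluorescence gain over two minutes as APE1 cuts a quenched THF abasic duplex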)
DNA repair nuclease/redox regulator APEX1 (Homo sapiens), sequence (P27695 whole entry, looked up): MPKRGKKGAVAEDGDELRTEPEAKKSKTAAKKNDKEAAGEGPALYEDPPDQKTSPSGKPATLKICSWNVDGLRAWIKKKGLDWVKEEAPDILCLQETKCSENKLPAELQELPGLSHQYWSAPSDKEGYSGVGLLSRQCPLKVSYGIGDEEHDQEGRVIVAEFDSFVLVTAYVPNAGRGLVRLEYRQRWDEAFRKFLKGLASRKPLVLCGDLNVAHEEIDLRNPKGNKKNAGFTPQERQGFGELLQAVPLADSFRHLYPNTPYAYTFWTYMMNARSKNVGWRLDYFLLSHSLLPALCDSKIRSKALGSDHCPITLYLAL
Method in brief: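 Fluorogenic double-stranded THF abasic-site substrate (5'-TAMRA/3'-BHQ-2), 50 nM final. Enzyme preincubated with compound 15 min at room temperature, then substrate added. Kinetic fluorescence (ex 525/em 598 nm) read three times at 60 s intervals; activity taken as third-minus-first read difference.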

[10] = Counterscreen for APE1 Inhibitors: Fluorescent Dye Displacement Validation Assay (AID 1707)
Method in brief: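 Signal: ThO fluorescence (ex 480 nm/em 540 nm) on binding 50 nM dsDNA; displacement by test compound reduces it. Conditions: 250 nM dye, 50 mM Tris-HCl pH7.5, 2 mM MgCl2, 50mM NaCl, 0.01% Tween-20.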

[11] = target: Endonuclease 4 (Escherichia coli (strain K12)) (UniProt P0A6C1); assay: Counterscreen for APE1 Inhibitors: qHTS Validation Assay for Inhibitors of Endonuclease IV (AID 1708)
Method in brief: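 Enzyme (2 nM) + compound, 15 min RT; add 50 nM TAMRA/BHQ-2 THF-site dsDNA; kinetic read ex525/em598, 3 reads/60 s; activity = read 3 − read 1. Buffer Tris pH 7.5, 50 mM NaCl, 2 mM MgCl2, DTT, Tween-20.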

[12] = qHTS for differential inhibitors of proliferation of Plasmodium falciparum line 7G8 (AID 1815);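 also: parasite growth measured after three days of incubation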; also: potency is read from the fitted curve at half-maximal effect
[13] = qHTS for differential inhibitors of proliferation of Plasmodium falciparum line GB4 (AID 1816); conditions: Potency: Plasmodium falciparum GB4 proliferation inhibition;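 also: parasite growth measured after 72 h incubation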; also: potency is read from the fitted curve at half-maximal effect
[14] = qHTS for differential inhibitors of proliferation of Plasmodium falciparum line 3D7 (AID 1876); also: potency is read from the fitted curve at half-maximal effect
[15] = qHTS for differential inhibitors of proliferation of Plasmodium falciparum line D10 (AID 1877);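 also: parasites grown with compound for 72 h before DNA staining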; also: potency is read from the fitted curve at half-maximal effect
[16] = qHTS for differential inhibitors of proliferation of Plasmodium falciparum line Dd2 (AID 1882); conditions: Potency: Plasmodium falciparum Dd2 proliferation inhibition; also: nearly all actives have a fitted effect of over 65% in size; also: potency is read from the fitted curve at half-maximal effect
Method in brief: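 SYBR Green DNA fluorescence (ex 485, em 535 nm) after overnight lysis quantifies parasite growth; compound exposure lasted 72 h at 37 C on infected red cells at 2.5% hematocrit, 0.3% parasitemia (final). Artemisinin 0.29 uM and vehicle wells define normalization.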

[17] = qHTS for differential inhibitors of proliferation of Plasmodium falciparum line W2 (AID 1883); conditions: Potency: Plasmodium falciparum W2 proliferation inhibition;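 also: parasites grown with compound for 72 h before lysis and staining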; also: potency is read from the fitted curve at half-maximal effect
[18] = qHTS Assay for Lipid Storage Modulators (AID 1519; calls by dose curve); conditions: Drosophila S3 cells, BODIPY lipid droplet/cell ratio, laser cytometry, cells loaded with oleic acid
Method in brief: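 Cells seeded at 5,000 per well were treated with compounds over a concentration series and loaded with oleic acid (400 uM, as added). Lipid droplet fluorescence (488 nm excitation, 500-530 nm channel) was read by laser-scanning cytometry and normalized to 20 uM Triacsin C.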

[19] = Cell Viability - LYMP1-002 - Assay at 24 hr (AID 993)
Method in brief: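 Acute toxicity is measured as concentration-dependent loss of cellular ATP in a human lymphoblastoid line (Coriell LYMP1-002) after 24 h treatment in complete medium. ATP is quantified by luciferase luminescence and AC50 derived by Hill modelling.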

[20] = measured here: cell count channel max response
[21] = measured here: lipid channel max response

## NS(=O)(=O)c1cc2c(cc1Cl)NC=NS2(=O)=O
[1]
  outcome: inactive
[2]
  outcome: inactive
[3]
  outcome: inactive
[4]
  outcome: inactive
[5]
  outcome: inactive
[6]
  outcome: inactive

## CC(=O)Oc1ccccc1C(=O)O
[1]
  outcome: inactive
[2]
  outcome: inactive
[3]
  outcome: inactive
[4]
  outcome: inactive
[5]
  outcome: inactive
[6]
  outcome: inactive

## OC(CN1CCC(Cc2ccc(F)cc2)CC1)c1ccc(Cl)cc1 (stereo not given)
[7]
  outcome: inactive
[8]
  outcome: inactive
[9]
  outcome: inactive
[10]
  outcome: inactive
[11]
  outcome: inactive
[12]
  Potency: 0.501 µM (active)
[13]
  Potency: 0.355 µM (active)
[14]
  Potency: 1.26 µM (active)
[15]
  Potency: 2.51 µM (active)
[16]
  Potency: 1.26 µM (active)
[17]
  Potency: 0.282 µM (active)

## Cc1cn[nH]c1
[7]
  outcome: inactive
[8]
  outcome: inactive
[10]
  outcome: inactive
[11]
  outcome: inactive
[12]
  Potency: inactive
[13]
  Potency: inactive
[14]
  Potency: inactive
[15]
  Potency: inactive
[16]
  Potency: inactive
[17]
  Potency: inactive

## CC(C)(Sc1ccc(CCN(CCCCC2CCCCC2)C(=O)NC2CCCCC2)cc1)C(=O)O
[7]
  outcome: inactive
[8]
  outcome: inactive
[18]; at 57.5 µM (top of the series)
  activity change, negative = inhibition: -0.767% (inactive)
[18]; [20]
  max response: 16.5%
[18]; [21]
  max response: 13.3%
[9]
  outcome: inactive
[10]
  outcome: inactive
[14]
  Potency: inactive
[15]
  Potency: inactive
[16]
  Potency: inactive

## CC(C)NCC(O)COc1ccc(COCCOC(C)C)cc1 (stereo not given)
[7]
  outcome: inactive
[8]
  outcome: inactive
[10]
  outcome: inactive
[11]
  outcome: inactive
[14]
  Potency: inactive
[15]
  Potency: inactive
[16]
  Potency: inactive

## C[C@]12CCC(=O)C=C1CC[C@@H]1[C@@H]2[C@@H](O)C[C@@]2(C)[C@H]1CC[C@]2(O)C(=O)CO
[7]
  outcome: inactive
[8]
  outcome: inactive

## O=NN(CCCl)C(=O)NCCCl
[7]
  outcome: inactive
[8]
  outcome: inactive
[18]; at 57.5 µM (top of the series)
  activity change, negative = inhibition: -2.32% (inactive)
[18]; [20]
  max response: -3.08%
[18]; [21]
  max response: -6.13%
[9]
  outcome: inactive
[10]
  outcome: inactive
[12]
  Potency: inactive
[13]
  Potency: inactive
[14]
  Potency: inactive
[16]
  Potency: inactive
[17]
  Potency: inactive

## CC(C[N+](C)(C)C)OC(N)=O (stereo not given)
[18]; at 57.5 µM (top of the series)
  activity change, negative = inhibition: 0.608% (inactive)
[18]; [20]
  max response: -11.2%
[18]; [21]
  max response: -6.21%
[9]
  outcome: inactive
[10]
  outcome: inactive
[11]
  outcome: inactive
[12]
  Potency: inactive
[13]
  Potency: inactive
[14]
  Potency: inactive
[15]
  Potency: inactive
[16]
  Potency: inactive

## NC(N)=NC(=O)c1nc(Cl)c(N)nc1N
[1]
  outcome: inactive
[3]
  outcome: inactive
[4]
  outcome: inactive
[5]
  outcome: inactive
[7]
  outcome: inactive
[19]
  outcome: inactive
[6]
  outcome: inactive
[8]
  outcome: inactive
[9]
  outcome: inactive
[11]
  outcome: inactive

## CCn1cc(C(=O)O)c(=O)c2cc(F)c(N3CCNC(C)C3)c(F)c21 (stereo not given)
[18]; at 57.5 µM (top of the series)
  activity change, negative = inhibition: 5.34% (inactive)
[18]; [20]
  max response: 16.3%
[18]; [21]
  max response: 26.1%
[9]
  outcome: inactive
[10]
  outcome: inactive
[14]
  Potency: 11.2 µM (active)
[17]
  Potency: 10 µM (active)

## CN1CCN(CCCN2c3ccccc3Sc3ccc(C(F)(F)F)cc32)CC1
[7]
  outcome: inactive
[8]
  outcome: inactive
[18]; at 25.7 µM (top of the series)
  activity change, negative = inhibition: -6.05% (inactive)
[18]; at 57.5 µM (top of the series)
  activity change, negative = inhibition: 7.35% (inactive)
[18]; [20]
  max response: -17.1% and 19.1%
[18]; [21]
  max response: -20.9% and 29.4%
[9]
  outcome: inactive
[10]
  outcome: inactive
[12]
  Potency: 3.98 µM (active)
[13]
  Potency: 4.47 µM (active)
[14]
  Potency: 7.08 µM (active)
[15]
  Potency: 11.2 µM (active)
[16]
  Potency: 12.6 µM (active)
[17]
  Potency: 4.47 µM (active)

## CNC[C@H](O)c1cccc(O)c1
[7]
  outcome: inactive
[8]
  outcome: inactive
[18]; at 57.5 µM (top of the series)
  activity change, negative = inhibition: 0.239% (inactive)
[18]; [20]
  max response: 20.5%
[18]; [21]
  max response: 21.2%
[9]
  outcome: inactive
[10]
  outcome: inactive
[11]
  outcome: inactive
[12]
  Potency: inactive
[13]
  Potency: inactive
[14]
  Potency: inactive
[15]
  Potency: inactive
[16]
  Potency: inactive
[17]
  Potency: inactive

## Nc1nc2c(ncn2COCCO)c(=O)[nH]1
[7]
  outcome: inactive
[8]
  outcome: inactive
[9]
  outcome: inactive
[10]
  outcome: inactive
[11]
  outcome: inactive
[12]
  Potency: inactive
[13]
  Potency: inactive
[14]
  Potency: inactive
[15]
  Potency: inactive
[16]
  Potency: inactive

## CC(C)(C)NCC(O)c1ccc(O)c(CO)c1 (stereo not given)
[18]; at 57.5 µM (top of the series)
  activity change, negative = inhibition: 0.332% (inactive) and 5.35% (inactive)
[18]; [20]
  max response: 11.9% and -13.2%
[18]; [21]
  max response: 15.4% and -7.47%
[9]
  outcome: inactive
[10]
  outcome: inactive
[11]
  outcome: inactive

## CCOC(=O)N1CCC(=C2c3ccc(Cl)cc3CCc3cccnc32)CC1
[7]
  outcome: inactive
[8]
  outcome: inactive
[18]; at 57.5 µM (top of the series)
  activity change, negative = inhibition: 3.85% (inactive)
[18]; [20]
  max response: 1.57%
[18]; [21]
  max response: 11.7%
[9]
  outcome: inactive
[10]
  outcome: inactive
[11]
  outcome: inactive
[12]
  Potency: 2.24 µM (active)
[13]
  Potency: 10 µM (active)
[14]
  Potency: 12.6 µM (active)
[15]
  Potency: 10 µM (active)
[16]
  Potency: 10 µM (active)
[17]
  Potency: 5.01 µM (active)
